Measured values: PubChem BioAssay AID488895 (Broad Institute, 2010)
Among all 340,000 compounds or so, about 120 (0.035%) were called active.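 Rule for the calls: active = mean replicate inhibition at least 50% and at least half of replicates individually reaching 50%; inconclusive = only one of the two criteria met; inactive = neither criterion met.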 The sample as a whole holds a higher share of actives than the screen did.

Assay: E. coli Tat export inhibitors, primary screen, MC4100, TorA-mCherry reporter, fluorescence, single point (AID 488895);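 note: exported cargo escapes ClpAP degradation while cytoplasmic cargo is degraded and loses fluorescence; 0% = median of neutral control wells and 100% = median of NaSCN control wells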
Conditions: at 10 µM, active compounds read high

| Compound | inhibition |
| --- | --- |
| Cc1cccc(NS(=O)(=O)c2cc(Cl)ccc2Cl)n1 | 1.57% (inactive) |
| CCN(CC)c1ccc(C(=O)c2cnc(/N=C/N(C)C)s2)cc1 | 12.9% (inactive) |
| Cn1c(SCC(=O)N2CCCC2)nnc1-c1ccc2c(c1)OCO2 | -0.749% (inactive) |
| O=C(NC(=S)NC1CCSC1=O)c1ccccc1F (centres undefined) | -9.37% (inactive) |
| COc1ccc(Br)cc1/C=N/Nc1ccc(S(=O)(=O)Nc2ccccc2C(=O)O)cc1[N+](=O)[O-] | -2.56% (inactive) |
| CCOC(=O)N1CCC(N2Cc3cccc(C(=O)Nc4c(C)cccc4CC)c3C2=O)CC1 | 14.7% (inactive) |
| C[n+]1ccccc1C1CCCC/C1=N\Nc1ccc([N+](=O)[O-])cc1[N+](=O)[O-] (centres undefined) | -6.35% (inactive) |
| COCC(=O)N1CCc2ccc(NC(=O)c3ccccc3Cl)cc2C1 | -8.59% (inactive) |
| COc1ccc(C(=O)NCc2ccccc2C)cc1S(=O)(=O)NC1CCCC1 | -5.16% (inactive) |
| O=C(CN1CCN(S(=O)(=O)c2ccc(F)cc2)CC1)NC1CC1 | 2.17% (inactive) |
| Nc1nc(Sc2ncccc2[N+](=O)[O-])n[nH]1 | -8.21% (inactive) |
| C=C1c2c(Cl)ccc(O)c2C(O)=C2C(=O)[C@]3(O)C(O)=C(C(N)=O)C(=O)[C@@H](N(C)C)[C@@H]3[C@@H](O)C12 (some centres undefined) | 28.9% (inactive) |
| O=C(Nc1nnc(C2=COCCO2)o1)c1ccc([N+](=O)[O-])s1 | -7.65% (inactive) |
| CCNC(=O)CC1C(=O)N(c2ccc(OC)cc2)C(=S)N1CCc1ccncc1 (centres undefined) | 5.06% (inactive) |
| CCn1cc(C(=O)NCCO)c(=O)c2cc(F)c(N3CCN(C)CC3)cc21 | 81.4% (active) |
| O=C(NCc1ccc(Cl)cc1)c1cc2c(nc3sccn32)s1 | -1.5% (inactive) |
| CN(C)[C@@H]1C(=O)C(C(N)=O)=C(O)[C@@]2(O)C(=O)C3=C(O)c4c(O)ccc(Cl)c4[C@@H](O)[C@H]3C[C@@H]12 | 151% (active) |

| Compound | inhibition |
| --- | --- |
| CCn1cc(S(=O)(=O)c2cccc(C)c2)c(=O)c2cc(F)c(N3CCN(C)CC3)cc21 | -3.59% (inactive) |
| COc1ccccc1NC(=O)COC(=O)Cc1ccc(S(=O)(=O)N2CCCCC2)s1 | -5.48% (inactive) |
| COc1ccc(CNC(=O)C(NS(=O)(=O)c2cccc3nsnc23)C(C)C)cc1 (centres undefined) | -12.3% (inactive) |
| COc1ccc(-c2nonc2NC(=O)c2oc3ccc(F)cc3c2C)cc1OC | -6.3% (inactive) |
| O=C(NCCCN1CCN(c2ccc(F)cc2)CC1)Nc1ccc([N+](=O)[O-])cc1 | 10.8% (inactive) |
| CC1(C)O[C@@H]2[C@H](O1)[C@@H](COS(=O)(=O)O)O[C@H]2n1ccc(=O)[nH]c1=O | -1.01% (inactive) |
| COc1ccc(C(=O)N/N=C(\C)CC(=O)Nc2ccc(Cl)cn2)cc1 | -26.7% (inactive) |
| CC(=O)NC(C(=O)NCC(N)=O)C(C)C (centres undefined) | -5.64% (inactive) |
| CC1CN(C(=S)Nc2ccccc2F)CC(C)O1 (centres undefined) | 6.69% (inactive) |
| COC(=O)c1ccc(CN(c2ccccc2OC)S(=O)(=O)c2cccs2)o1 | 22.7% (inactive) |
| CC(C)c1ccc(NC(=O)C2CCCN(S(=O)(=O)c3cccnc3)C2)cc1 (centres undefined) | -2.58% (inactive) |
| CC1Sc2ccc(C(=O)NCc3ccccc3Cl)cc2NC1=O (centres undefined) | -5.09% (inactive) |
| COc1cc(OC)cc(C(=O)NC2CCN(C(=O)N3c4ccccc4Sc4ccccc43)CC2)c1 | 9.12% (inactive) |
| NC(=O)C[C@@H]1NC(=O)CNC(=O)c2cc([N+](=O)[O-])cc(I)c2NCCC(C(N)=O)NC1=O (some centres undefined) | -3.55% (inactive) |
| CCn1cc(C(=O)NCCC(=O)NCCO)c(=O)c2cc3c(cc21)OCO3 | 0.475% (inactive) |
| COCCNc1nnc(SCC(=O)NNC(=O)c2ccco2)s1 | 3.66% (inactive) |
| COc1ccccc1N(CCOc1ccccc1)S(=O)(=O)c1ccccc1 | 10% (inactive) |
